Read-out in experiment [1]: TIMP metallopeptidase inhibitor 2 (TIMP2), TIMP2 (gene 7077)
The experiment is described as follows: BSK_KF3CT_TIMP2: BioMAP Diversity Plus: KF3CT Assay for TIMP metallopeptidase inhibitor 2 (TIMP2) Biomarker Activity (AID 2283071). As to conditions: primary human keratinocytes with fibroblasts; actives raise or lower the signal. The gist of the method:
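Chemicals were dosed onto human skin primary co-cultures of keratinocytes and foreskin fibroblasts, and TIMP-2 was measured by ELISA after 24 hours. Activity in either direction was fitted relative to DMSO.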

Read-out in experiment [2]: C-C motif chemokine 2 (Homo sapiens) (UniProt P13500)
Kind of experiment: BSK_KF3CT_MCP1: BioMAP Diversity Plus: KF3CT Assay for Monocyte Chemoattractant Protein 1 (MCP1/CCL2) Biomarker Activity (AID 2283073). As to conditions: primary human keratinocytes with fibroblasts; actives raise or lower the signal. The gist of the method: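 ELISA read-out of MCP-1, 24 h post-dose, in primary human skin keratinocytes co-cultured with fibroblasts. Parallel SRB staining monitors cytotoxicity; changes fitted both directions relative to DMSO.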

Read-out in experiment [3]: Matrix Metallopeptidase 9 (MMP9), MMP9 (gene 4318)
The experiment is described as follows: BSK_KF3CT_MMP9: BioMAP Diversity Plus: KF3CT Assay for Matrix Metallopeptidase 9 (MMP9) Biomarker Activity (AID 2283074).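 On AC50: MMP9 protein level quantified by ELISA in the co-culture.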 To be noted: primary human keratinocytes with fibroblasts; actives raise or lower the signal. The procedure, abridged: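 ELISA read-out of MMP-9 at 24 h post-dosing in a co-culture of human skin keratinocytes and foreskin fibroblasts. Gain or loss of signal was fitted in both directions against DMSO.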

Read-out in experiment [4]: urokinase plasminogen activator (uPA), PLAU (gene 5328)
The experiment is described as follows: BSK_KF3CT_uPA: BioMAP Diversity Plus: KF3CT Assay for urokinase plasminogen activator (uPA) Biomarker Activity (AID 2283075). As to conditions: primary human keratinocytes with fibroblasts; actives raise or lower the signal. The gist of the method: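 Skin co-culture (keratinocytes + foreskin fibroblasts), human primary; 24 h post-dose; uPA by ELISA; gain/loss fit vs DMSO baseline.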

Read-out in experiment [5]: CD40, CD40 (gene 958)
The experiment is described as follows: BSK_LPS_CD40: BioMAP Diversity Plus: LPS Assay for CD40 Biomarker Activity (AID 2283076). To be noted: primary human HUVEC with PBMC; actives raise or lower the signal. The procedure, abridged: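 In the LPS system of human endothelial cells with peripheral blood mononuclear cells, CD40 levels were read by ELISA 24 h post-treatment. Signal changes in either direction were fitted against the DMSO baseline, with parallel SRB protein staining.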

Read-out in experiment [6]: E-selectin (Homo sapiens) (UniProt P16581)
Kind of experiment: BSK_LPS_Eselectin: BioMAP Diversity Plus: LPS Assay for Eselectin Biomarker Activity (AID 2283077). To be noted: primary human HUVEC with PBMC; actives raise or lower the signal. The gist of the method: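 E-selectin ELISA on LPS-stimulated endothelial cell/PBMC co-cultures, read 24 h post-treatment; gains and losses fitted against DMSO. Parallel SRB staining (0.1% SRB after 10% TCA fixation, 560 nm) flags overt cytotoxicity.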

Read-out in experiment [7]: Interleukin-8 (IL8), CXCL8 (gene 3576)
The experiment is described as follows: BSK_LPS_IL8: BioMAP Diversity Plus: LPS Assay for Interleukin-8 (IL8) Biomarker Activity (AID 2283078). As to conditions: primary human HUVEC with PBMC; actives raise or lower the signal. The procedure, abridged: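 ELISA read-out of IL-8 after 24 h chemical treatment of LPS-activated endothelial/PBMC human primary co-cultures. Changes either up or down relative to DMSO; overt cytotoxicity checked by sulforhodamine B staining in parallel wells.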

Experiment [8] in a line: BSK_LPS_SRB: Viability Assessment in the BioMAP Diversity Plus: LPS Assay (AID 2283079).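 Further: total protein by sulforhodamine B absorbance as a cytotoxicity measure; measured one day after compound addition.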 To be noted: primary human HUVEC with PBMC. The procedure, abridged: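 SRB viability endpoint: cells fixed with 10% TCA, stained with 0.1% SRB, read at 560 nm, 24 h post-dose. HUVEC/PBMC co-culture; signal change in either direction scored relative to DMSO.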
Read-out in experiment [9]: Interleukin-1 alpha (IL1a), IL1A (gene 3552)
The experiment is described as follows: BSK_LPS_IL1a: BioMAP Diversity Plus: LPS Assay for Interleukin-1 alpha (IL1a) Biomarker Activity (AID 2283080). To be noted: primary human HUVEC with PBMC; actives raise or lower the signal. The procedure, abridged:
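Readout is IL-1a level by ELISA, 24 h post-dose, fitted as gain or loss relative to DMSO. System: LPS-activated human primary co-culture of vascular endothelium and peripheral blood mononuclear cells, with parallel SRB total-protein cytotoxicity.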

Read-out in experiment [10]: Monocyte Chemoattractant Protein-1 (MCP1), CCL2 (gene 6347)
The experiment is described as follows: BSK_LPS_MCP1: BioMAP Diversity Plus: LPS Assay for Monocyte Chemoattractant Protein-1 (MCP1) Biomarker Activity (AID 2283081).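 On AC50: secreted MCP-1 protein quantified by ELISA in culture supernatant.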 To be noted: primary human HUVEC with PBMC; actives raise or lower the signal. The gist of the method: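 Secreted MCP-1 read by ELISA at 24 h post-dosing in an LPS-activated co-culture of endothelial cells with peripheral blood mononuclear cells. Fits run in both directions, DMSO as baseline; parallel SRB staining tracks overt cytotoxicity.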

A short description of experiment [11]: BSK_LPS_PGE2: BioMAP Diversity Plus: LPS Assay for Prostaglandin E2 (PGE2) Biomarker Activity (AID 2283082). As to conditions: primary human HUVEC with PBMC; actives raise or lower the signal. The procedure, abridged:
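Compounds were added to the LPS co-culture of endothelium and PBMC, and PGE2 was measured by ELISA after 24 h. Responses in either direction were fitted with DMSO as baseline.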

Read-out in experiment [12]: Tissue Factor, F3 (gene 2152)
The experiment is described as follows: BSK_LPS_TissueFactor: BioMAP Diversity Plus: LPS Assay for Tissue Factor Biomarker Activity (AID 2283084). As to conditions: primary human HUVEC with PBMC; actives raise or lower the signal. The procedure, abridged:
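Compound was added to an endothelial cell/PBMC co-culture, and after 24 h tissue factor (CD142) was read by ELISA. Gain or loss of signal was fitted against a DMSO baseline, and parallel SRB staining (560 nm) tracked overt cytotoxicity.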

Read-out in experiment [13]: Tumor necrosis factor (Homo sapiens) (UniProt P01375)
The experiment is described as follows: BSK_LPS_TNFa: BioMAP Diversity Plus: LPS Assay for Tumour Necrosis Factor alpha (TNFa) Biomarker Activity (AID 2283085).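 On AC50: TNFa protein level quantified by ELISA in the co-culture.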 To be noted: primary human HUVEC with PBMC; actives raise or lower the signal. The gist of the method:
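Cells (umbilical vein endothelium plus peripheral blood mononuclear cells) were dosed with chemical, incubated 24 h, then TNFa was quantified by ELISA; values derive from bidirectional fitting with DMSO as baseline.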

Read-out in experiment [14]: Vascular cell adhesion molecule 1 (VCAM1), VCAM1 (gene 7412)
The experiment is described as follows: BSK_LPS_VCAM1: BioMAP Diversity Plus: LPS Assay for Vascular cell adhesion molecule 1 (VCAM1) Biomarker Activity (AID 2283086). As to conditions: primary human HUVEC with PBMC; actives raise or lower the signal. The procedure, abridged: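 Cells are dosed in an LPS-stimulated endothelial/mononuclear co-culture and, after 24 h, VCAM-1 is quantified by ELISA. Activity in either direction is fitted relative to the DMSO negative control.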

Read-out in experiment [15]: CD38, CD38 (gene 952)
The experiment is described as follows: BSK_SAg_CD38: BioMAP Diversity Plus: SAg Assay for CD38 Biomarker Activity (AID 2283087). To be noted: primary human HUVEC with PBMC; actives raise or lower the signal. The gist of the method: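 CD38 quantified by ELISA (fluorescence) in a superantigen-activated endothelial cell–PBMC co-culture at 24 h post-dose. Activity fitted in both directions relative to DMSO; parallel SRB and Alamar Blue cytotoxicity read-outs.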

Read-out in experiment [16]: CD40, CD40 (gene 958)
Kind of experiment: BSK_SAg_CD40: BioMAP Diversity Plus: SAg Assay for CD40 Biomarker Activity (AID 2283088). As to conditions: primary human HUVEC with PBMC; actives raise or lower the signal. The procedure, abridged:
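CD40 is measured by fluorescence ELISA in an endothelial/PBMC primary human co-culture at 24 h post-dose. Fitting is bidirectional, DMSO baseline. Parallel SRB staining (560 nm) flags cytotoxicity.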

Read-out in experiment [17]: CD69, CD69 (gene 969)
The experiment is described as follows: BSK_SAg_CD69: BioMAP Diversity Plus: SAg Assay for CD69 Biomarker Activity (AID 2283089).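 On AC50: cell surface CD69 protein quantified by ELISA with fluorescence detection.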 As to conditions: primary human HUVEC with PBMC; actives raise or lower the signal. The procedure, abridged:
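Values derive from bidirectional fitting relative to DMSO vehicle. Cells: umbilical vein endothelium plus peripheral blood mononuclear cells, treated 24 h before fluorescent ELISA for CD69.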

Read-out in experiment [18]: Transforming growth factor beta 1 (TGFb1), TGFB1 (gene 7040)
The experiment is described as follows: BSK_KF3CT_TGFb1: BioMAP Diversity Plus: KF3CT Assay for Transforming growth factor beta 1 (TGFb1) Biomarker Activity (AID 2283072). To be noted: primary human keratinocytes with fibroblasts; actives raise or lower the signal. The procedure, abridged:
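KF3CT co-culture (keratinocytes + fibroblasts), 24 h exposure → TGF-b1 ELISA → bidirectional fit, DMSO = baseline. Parallel SRB total-protein staining (0.1% SRB, 10% TCA fixation, 560 nm) for cytotoxicity.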

Read-out in experiment [19]: Macrophage colony-stimulating factor (MCSF), CSF1 (gene 1435)
Kind of experiment: BSK_LPS_MCSF: BioMAP Diversity Plus: LPS Assay for Macrophage colony-stimulating factor (MCSF) Biomarker Activity (AID 2283083). To be noted: primary human HUVEC with PBMC; actives raise or lower the signal. The procedure, abridged:
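Bidirectional fitting against DMSO was applied to M-CSF levels read by ELISA at 24 h post-dose. The system pairs human umbilical vein endothelium with peripheral blood mononuclear cells; parallel SRB staining tracked cytotoxicity.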

SMILES strings stand for the structures. “And” between values parts separate entries of the source, which are not always exact repeats. Identical values can stand only once. Where a structure was tested more than once in an assay, its records may differ in their call. The source made the active and inactive calls. How the source made its calls: active means hit-call score of the fitted dose curve at least 0.9, where 1 is the maximum; inactive means score below 0.9.

Sequence of Tumor necrosis factor (Homo sapiens) (P01375 whole entry, looked up): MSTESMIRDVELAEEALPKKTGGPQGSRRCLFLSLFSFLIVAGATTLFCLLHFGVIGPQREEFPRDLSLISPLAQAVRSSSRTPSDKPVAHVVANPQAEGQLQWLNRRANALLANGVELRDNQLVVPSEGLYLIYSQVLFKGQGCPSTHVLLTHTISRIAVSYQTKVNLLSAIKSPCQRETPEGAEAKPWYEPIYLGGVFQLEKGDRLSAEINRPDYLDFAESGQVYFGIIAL
Sequence of E-selectin (Homo sapiens) (P16581 whole entry, looked up): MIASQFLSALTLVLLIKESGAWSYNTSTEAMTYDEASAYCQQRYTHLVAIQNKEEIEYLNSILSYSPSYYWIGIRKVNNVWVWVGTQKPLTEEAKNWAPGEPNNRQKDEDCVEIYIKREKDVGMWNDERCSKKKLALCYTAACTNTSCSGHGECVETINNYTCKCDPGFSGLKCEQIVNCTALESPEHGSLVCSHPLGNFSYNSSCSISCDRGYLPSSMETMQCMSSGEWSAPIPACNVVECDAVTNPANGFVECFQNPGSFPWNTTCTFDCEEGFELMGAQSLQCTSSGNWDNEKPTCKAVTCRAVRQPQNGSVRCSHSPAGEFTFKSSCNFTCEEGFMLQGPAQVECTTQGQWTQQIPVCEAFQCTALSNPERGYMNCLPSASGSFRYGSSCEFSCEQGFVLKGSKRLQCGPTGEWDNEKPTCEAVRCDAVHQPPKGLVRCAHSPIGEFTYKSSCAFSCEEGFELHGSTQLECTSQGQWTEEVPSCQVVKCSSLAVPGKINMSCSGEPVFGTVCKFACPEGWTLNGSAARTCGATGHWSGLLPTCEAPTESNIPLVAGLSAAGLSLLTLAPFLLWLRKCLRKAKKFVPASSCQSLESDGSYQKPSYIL

With `O=C(O)C(F)(F)C(F)(F)C(F)(F)C(F)(F)C(F)(F)C(F)(F)C(F)(F)C(F)(F)C(F)(F)C(F)(F)C(F)(F)C(F)(F)F`, the result in experiment [1], in experiment [2], in experiment [3], in [4], in [5] and in experiment [6] was inactive. Moreover, the outcome in experiment [7], in [8], in [9], in experiment [10], in experiment [11] and in [12] was inactive. Also, the outcome in [13], in [14], in experiment [15] and in experiment [17] was inactive. The AC50 in experiment [16] was 21.1 µM (active) and 16.7 µM (active).
For `CCCCCCCCCCCCCCCC[N+](C)(C)Cc1ccccc1`, the AC50 is 1.9 µM (active) in experiment [1]; 1.02 µM (active) in experiment [18]; 3.15 µM (active) in [2]; 1.76 µM (active) in [3]; 2.39 µM (active) in experiment [4]; 13 µM (active) in experiment [5]. Moreover, the AC50 in [6] was 4.01 µM (active); in experiment [7] it was 5.25 µM (active); in experiment [8] it was 5.2 µM (active); in [9], 9.26 µM (active); in experiment [10] it was 11.4 µM (active); in [12], 10.7 µM (active). Also, the concentration at half-maximal activity (AC50) in experiment [13] was 3.79 µM (active); in experiment [14] it was 3.77 µM (active); in [15], 13 µM (active); in experiment [16] it was 14.7 µM (active); in experiment [17] it was 12.4 µM (active). In experiment [11], the result was inactive.
As for `O=C(O)C(F)(OC(F)(F)C(F)(OC(F)(F)C(F)(OC(F)(F)C(F)(F)C(F)(F)F)C(F)(F)F)C(F)(F)F)C(F)(F)F` (stereo unspecified), the outcome in experiment [1], in experiment [2], in experiment [3], in [4], in [5] and in [6] was inactive. The outcome in [7], in experiment [8], in experiment [9], in experiment [10], in [11] and in [19] was inactive. For the same molecule, the result in [12], in experiment [13], in [14], in [15], in experiment [16] and in experiment [17] was inactive.
Take `O=P(O)(O)OCCC(F)(F)C(F)(F)C(F)(F)C(F)(F)C(F)(F)C(F)(F)F`: the outcome in experiment [1], in experiment [2], in [3], in [4], in experiment [5] and in experiment [6] was inactive. Also, the result in experiment [7], in experiment [8], in experiment [9], in [10], in [11] and in experiment [12] was inactive. In addition, the result in [13], in experiment [14], in experiment [15], in [16] and in experiment [17] was inactive. Further, the AC50 in experiment [5] is 0.823 µM (active).

The record behind these values is PubChem BioAssay (EPA / NIEHS).
